Assay [1] in a line: qHTS assay to identify small molecule antagonists of the estrogen receptor alpha (ER-alpha) signaling pathway using the BG1 cell line in the presence of 0.1 nM 17-beta-estradiol - cell viability counter screen (AID 1259241). Further: nearly all actives have a fitted effect of over 40% in size. In short, it runs like this:
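Viability in VM7Luc4E2 cells after 22 hr compound exposure under 0.1 nM 17beta-estradiol stimulation, by CellTiter-Fluor.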
For orientation: qHTS replaces the single test concentration by a dilution series.

Assay [2] is described as follows: qHTS assay to identify small molecule antagonists of the androgen receptor (AR) signaling pathway using the MDA cell line in the presence of 0.5 nM R1881 - cell viability counter screen (AID 1259242). Further: nearly all actives have a fitted effect of over 45% in size. The essentials:
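MDA-kb2 cells (MMTV-luciferase, AR/GR responsive) were treated with compounds plus 0.5 nM R1881 (final) for 16 hr at 37C, 0% CO2. Viability was then read in the same wells as live-cell protease fluorescence (CellTiter-Fluor, 30 min).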

In assay [3] the target is Estrogen receptor (Homo sapiens) (UniProt P03372). In words: qHTS assay to identify small molecule antagonists of the estrogen receptor alpha (ER-alpha) signaling pathway using the BG1 cell line in the presence of 0.1 nM 17-beta-estradiol (AID 1259244). Further: nearly all actives have a fitted effect of over 50% in size. Further: potency means the concentration at half of the fitted maximal effect. The essentials:
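VM7Luc4E2 cells (endogenous full-length ER-alpha, 4×ERE-luciferase), kept 5 days in phenol red-free, charcoal-stripped FBS medium; 4,000 cells/well. Compounds added with 0.1 nM (final) 17beta-estradiol, 22 hr at 37C; luminescence read with ONE-Glo after 30 min.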

The nature of assay [4]: qHTS assay to identify small molecule HDAC inhibitors (AID 1259364). Further: nearly all actives have a fitted effect of over 45% in size. Further: potency means the concentration at half of the fitted maximal effect. On activity change, negative = inhibition: top concentration of the series differs between compounds. In short, it runs like this:
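Wild-type HCT-116 cells, plated overnight at 37 C, exposed to compounds 2 hr at 37 C; luminogenic HDAC-Glo substrate then added 30 min at room temperature. Luminescence reports relative endogenous class I/II HDAC activity.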

Assay [5] is described as follows: qHTS assay to identify small molecule HDAC inhibitors - cell viability counter screen (AID 1259365). Further: series mostly up to about 92 µM; nearly all actives have a fitted effect of over 50% in size. In short, it runs like this:
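Cytotoxicity was gauged in wild-type HCT-116 cells after a brief 2hr treatment with DMSO-dissolved compounds at 37C and 5% CO2, using CellTiter-Glo luminescence developed for 30min at room temperature.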

Assay [6] is described as follows: qHTS assay to identify small molecule agonists of the sonic hedgehog signaling (Shh) pathway - cell viability counter screen (AID 1259366). Further: nearly all actives have a fitted effect of over 50% in size. Further: potency means the concentration at half of the fitted maximal effect. In short, it runs like this:
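Stable Gli1-Luc NIH/3T3 clone, 2,000 cells/well. Compound exposure 24hr at 37C. Read-out: CellTiter-Fluor fluorescence.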

Assay [7] in a line: qHTS assay to identify small molecule agonists of the sonic hedgehog signaling (Shh) pathway (AID 1259368; calls by dose curve;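 further: NIH/3T3-derived 3T3Gli1-Luc cells carrying a stable Gli1-driven firefly luciferase reporter; series mostly up to about 92 µM; nearly all actives have a fitted effect of over 15% in size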). In short, it runs like this:
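NIH/3T3-derived 3T3Gli1-Luc cells with stably integrated Gli1-driven firefly luciferase, 2,000 cells/well, compounds added after 4 hr. Incubated 24 hr at 37C, 5% CO2; luminescence read after 30 min with luciferase reagent at room temperature.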

Assay [8] in a line: qHTS assay to identify small molecule antagonists of the sonic hedgehog signaling (Shh) pathway - cell viability counter screen (AID 1259367). Further: nearly all actives have a fitted effect of over 55% in size. The essentials:
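After a 4 hr settling period, 3T3 Gli1-Luc cells were treated with DMSO-dissolved chemicals and conditioned medium, kept 24 hr at 37C in 5% CO2, and assayed for viability by CellTiter-Fluor fluorescence following 1 hr reagent incubation.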

Assay [9] is described as follows: qHTS assay to identify small molecule phospholipidosis (PLD) inducers (AID 1259344; active means well fitted curve in the direction sought with a large enough effect; an effect the other way counts as inactive or inconclusive). The essentials: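 HepG2 cells grown on collagen I take up LipidTOX Red while exposed to compound for 24 h; after fixation they are imaged at 20x and pit metrics are extracted.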

Results on 27 molecules are retold here after PubChem BioAssay (Tox21).

Values without a mark were called inactive. Inconclusive results are not listed. Active and inactive are the calls of the source. Unless noted, the call rests on the fitted dose curve; in most records, active means well fitted curve in the direction sought with a large enough effect in the repeat runs; inconclusive means weak or mixed curves; inactive means no such curve, though single readings can be large; an effect the other way counts as inactive or inconclusive.
On the % scale 0 is the no-effect control and ±100 the full control effect.

Estrogen receptor (Homo sapiens), sequence (P03372 whole entry, looked up): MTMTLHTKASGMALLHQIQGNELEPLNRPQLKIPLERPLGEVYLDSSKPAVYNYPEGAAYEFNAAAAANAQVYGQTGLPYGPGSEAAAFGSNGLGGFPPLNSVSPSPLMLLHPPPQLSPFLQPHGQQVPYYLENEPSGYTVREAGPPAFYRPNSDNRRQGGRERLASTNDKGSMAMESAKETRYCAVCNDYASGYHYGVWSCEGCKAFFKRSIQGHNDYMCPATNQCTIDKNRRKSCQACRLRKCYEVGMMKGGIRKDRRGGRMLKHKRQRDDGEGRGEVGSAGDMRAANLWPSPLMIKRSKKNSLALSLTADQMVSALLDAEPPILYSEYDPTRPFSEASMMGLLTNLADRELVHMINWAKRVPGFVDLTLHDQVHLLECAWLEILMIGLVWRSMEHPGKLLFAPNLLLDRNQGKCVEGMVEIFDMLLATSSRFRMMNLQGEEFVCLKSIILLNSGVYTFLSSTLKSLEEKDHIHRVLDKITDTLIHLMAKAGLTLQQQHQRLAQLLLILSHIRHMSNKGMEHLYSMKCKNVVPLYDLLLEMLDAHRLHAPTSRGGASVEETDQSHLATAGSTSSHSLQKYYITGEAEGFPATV

Consider `O=C1C=CC(=O)O1`, for which the Potency entry in [1], in assay [3], in [4], in assay [6] and in assay [7] was “inactive” each time. Also, the outcome in assay [2] and in assay [5] was inactive.

As to `CC/C=C\CCOC(=O)CCCCC`, the Potency entry in assay [1], in assay [3], in assay [4], in assay [6], in [8] and in assay [7] was “inactive” in each case. Besides, the result in [2] and in assay [5] was inactive.

Turning to `CCOC(=O)C1CC(=O)C(=C(O)C2CC2)C(=O)C1` (centres undefined), the Potency result in [1], in assay [3], in assay [4], in assay [6] and in assay [7] was “inactive” each time. The outcome in [2] and in assay [5] was inactive.

As to `O=C(CC(=O)C(F)(F)F)c1ccccc1`, the Potency result in assay [1], in [3], in [4], in assay [6] and in [7] was “inactive” each time. Besides, the outcome in [2] and in [5] was inactive.

`O=S(=O)(O)C(F)(F)F`: the Potency result in assay [1], in assay [3], in assay [4], in [6], in assay [8] and in [7] was “inactive” throughout. In addition, the result in [2] and in assay [5] was inactive.

As to `CCOC(=O)C(Br)c1ccccc1` (centres undefined), the Potency entry in [1], in assay [3], in assay [4], in [6], in [8] and in [7] was “inactive” each time. The outcome in [2] and in assay [5] was inactive.

Take `CCOc1ccc2nc(N)sc2c1`: the Potency result in [1], in assay [3], in assay [6], in [8] and in assay [7] was “inactive” throughout. The result in assay [2] and in assay [5] was inactive. The Potency in assay [4] was 24.1 µM (active).

Consider `CCCCCCCCCCCCOCCOS(=O)(=O)O`, for which the Potency result in [1], in [3], in assay [4], in [6] and in [7] was “inactive” each time. Besides, the outcome in [2] and in [5] was inactive.

Regarding `CCOC(=O)NCCC[Si](OCC)(OCC)OCC`, the Potency entry in [1], in assay [3], in assay [4], in assay [6] and in assay [7] was “inactive” each time. The outcome in assay [2] and in assay [5] was inactive.

As for `CCCOCCC`, the Potency entry in assay [1], in [3], in assay [4], in assay [6], in assay [8] and in assay [7] was “inactive” in each case. Moreover, the result in [2] and in assay [5] was inactive.

In the case of `COC(=O)N[C@H](C(=O)N[C@@H](Cc1ccccc1)[C@@H](O)CN(Cc1ccc(-c2ccccn2)cc1)NC(=O)[C@@H](NC(=O)OC)C(C)(C)C)C(C)(C)C`, the Potency result in assay [1], in assay [3], in assay [4] and in assay [7] was “inactive” in each case. Besides, the outcome in assay [2] and in assay [5] was inactive.

`O=C1CCCCC1C1CCCCC1` (centres undefined): the Potency entry in assay [1], in assay [3], in assay [4], in assay [6] and in assay [7] was “inactive” each time. Moreover, the result in assay [2] and in assay [5] was inactive.

For the molecule `CCCCNC(=S)NCCCC`, the Potency result in assay [1], in assay [3], in assay [4] and in [8] was “inactive” throughout. The result in assay [2] and in assay [5] was inactive.

For `OCC(CBr)(CBr)CBr`, the Potency entry in assay [1], in assay [3], in [6], in assay [8] and in assay [7] was “inactive” throughout. Besides, the result in assay [2] and in assay [5] was inactive.

For the molecule `ICCc1ccccc1`, the Potency entry in assay [1], in [4] and in assay [7] was “inactive” each time. For the same molecule, the result in assay [2] and in assay [5] was inactive. Also, the Potency in assay [3] is 67.2 µM (active).

As for `CC(C)(C)C1CCCCC1=O` (centres undefined), the Potency entry in [1], in assay [3], in assay [4], in assay [6] and in assay [7] was “inactive” throughout. In addition, the outcome in assay [2] and in assay [5] was inactive.

Consider `Cc1ccc(C)c(N)c1`, for which the Potency entry in assay [1], in assay [3], in assay [4], in assay [6], in assay [8] and in [7] was “inactive” throughout. Besides, the outcome in [2] and in [5] was inactive.

Take `CCCCNc1ccc(C(=O)OCCN(CC)CC)cc1`: the Potency entry in assay [1], in assay [3], in [4], in assay [6], in assay [8] and in assay [7] was “inactive” each time. Also, the result in assay [2] and in assay [5] was inactive.

Turning to `CC(C)C(=O)OCC(C)(C)C(O)C(C)C` (centres undefined), the Potency result in assay [1], in assay [3], in [4], in assay [6], in [8] and in assay [7] was “inactive” throughout. For the same molecule, the result in assay [2] and in [5] was inactive.

On to `C[C@]12C(=O)OC(=O)[C@H]1[C@H]1C=C[C@@H]2C1`, for which the Potency entry in [1], in assay [3], in [4] and in assay [7] was “inactive” in each case. Moreover, the outcome in assay [2] and in assay [5] was inactive.

Turning to `NC(=O)Cc1cccc(C(=O)c2ccccc2)c1N`, the Potency entry in assay [1], in assay [4], in assay [6] and in assay [8] was “inactive” in each case. Also, the result in assay [2] and in assay [5] was inactive. Also, the PLD induction in [9] was -0.295% [at 7.66 µM].

Regarding `CC(C)CC(=O)OCc1ccccc1`, the Potency result in assay [1], in assay [3], in assay [4], in assay [6] and in assay [7] was “inactive” throughout. Besides, the outcome in assay [2] and in [5] was inactive.

As to `CC(C)S`, the Potency result in assay [1], in assay [3], in assay [4], in assay [6], in assay [8] and in assay [7] was “inactive” in each case. Also, the result in assay [2] and in assay [5] was inactive.

Take `CCCCC1CCC(=O)O1` (centres undefined): the Potency result in assay [1], in assay [3], in assay [4], in assay [6] and in assay [7] was “inactive” in each case. Moreover, the outcome in assay [2] and in assay [5] was inactive.

For the molecule `CN(C)C(=O)NC1(c2ccccc2)CCN(CCC[C@]2(c3ccc(Cl)c(Cl)c3)CCCN(C(=O)c3ccccc3)C2)CC1`, the activity change, negative = cytotoxicity was 3.34% [at 19 µM] in assay [1] and -5.58% [at 19 µM] in [5]. In [2], the viability change, negative = cytotoxic is -6.41% [at 19 µM]. Also, the results for the activity change, negative = inhibition in [3] and in [4] were 3.38% [at 19 µM] and -4.11% [at 19 µM], respectively. Moreover, the Potency in assay [6] is 13 µM (active). The activity change in [7] was -5.82% [at 18.9 µM, active compounds read high].

With `CN1[C@@H]2CC[C@H]1CC(OC(=O)c1c[nH]c3ccccc13)C2` (some centres undefined), the Potency entry in assay [1], in assay [4], in assay [6] and in assay [8] was “inactive” in each case. The outcome in assay [2], in [9] and in [5] was inactive.

In the case of `CCCCCCCOC(=O)CCC`, the Potency entry in assay [1], in [3], in [4], in assay [6] and in assay [7] was “inactive” in each case. Further, the result in [2] and in assay [5] was inactive.
